Consider 29 compounds from PubChem BioAssay AID2590 (National Center for Advancing Translational Sciences (NCATS), 2010).

The structures appear in SMILES notation. “And” between values parts separate entries of the source, which are not always exact repeats. Equal entries are not always repeated. Results filed as inconclusive are left out. The source made the active and inactive calls. The call rests on the fitted dose curve; in most records, active means well fitted curve in the direction sought with a large enough effect; inconclusive means small, poorly fitted or top-dose-only effect, or another doubt; inactive means no such curve, though single readings can be large or run the other way.

The target of the assay is Lysosomal acid glucosylceramidase (Homo sapiens) (UniProt P04062). Briefly: qHTS Assay for Inhibitors and Activators of N370S glucocerebrosidase as a Potential Chaperone Treatment of Gaucher Disease: Primary Screen Confirmation.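 On Potency: enzyme source is Gaucher patient spleen homogenate not purified recombinant protein.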 The note with it: N370S glucocerebrosidase enzyme activity, fluorogenic substrate; series mostly up to 54 µM. An outline of the steps: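 Patient-spleen homogenate carrying N370S GC (27 ug) in pH 5.0 citrate buffer with 0.01% Tween-20, 1 mM 4-methylumbelliferyl-beta-glucoside, 40 min at 37C; fluorescence 365/440 nm after NaOH/glycine stop; AC50 from Hill fits.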
Sequence of Lysosomal acid glucosylceramidase (Homo sapiens) (P04062 whole entry N409S): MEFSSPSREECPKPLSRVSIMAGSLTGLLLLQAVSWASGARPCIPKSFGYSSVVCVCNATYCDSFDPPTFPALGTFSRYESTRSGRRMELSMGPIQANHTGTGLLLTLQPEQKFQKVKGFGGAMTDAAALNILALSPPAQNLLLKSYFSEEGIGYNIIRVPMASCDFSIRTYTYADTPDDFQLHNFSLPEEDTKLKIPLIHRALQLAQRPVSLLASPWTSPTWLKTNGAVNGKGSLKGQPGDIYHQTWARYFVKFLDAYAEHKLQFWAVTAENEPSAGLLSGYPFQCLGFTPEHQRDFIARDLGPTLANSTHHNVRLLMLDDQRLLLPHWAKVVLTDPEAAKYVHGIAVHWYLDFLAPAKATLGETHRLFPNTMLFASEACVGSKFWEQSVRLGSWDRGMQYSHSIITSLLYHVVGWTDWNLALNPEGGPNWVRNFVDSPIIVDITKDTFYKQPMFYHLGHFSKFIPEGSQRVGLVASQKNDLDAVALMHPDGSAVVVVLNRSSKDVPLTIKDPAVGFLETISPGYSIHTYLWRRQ
Potency means the concentration at half of the fitted maximal effect.

Turning to `O=S(=O)(c1ccc(OC(F)(F)F)cc1)N1CCN(c2nc(-c3cccs3)nc3ccccc23)CC1`, the Potency was 2.91 µM (active).
Take `Cc1ccc(S(=O)(=O)N2CCN(c3nc(-c4cccs4)nc4ccccc34)CC2)c(C)c1`: the Potency was 0.291 µM (active).
For `O=S(=O)(c1ccccc1Cl)N1CCN(c2nc(-c3cccs3)nc3ccccc23)CC1`, the Potency is 1.16 µM (active) and 259 nM (active).
The same measure for `CCN1CCN(C(=O)CCN(CC(C)C)c2nc(-c3cccs3)nc3ccccc23)CC1`: 20.2 µM (active).
Turning to `CN(CCO)c1nc(-c2cccs2)nc2ccccc12`, the Potency entry is “inactive”.
`COc1ccc(Nc2nc(-c3cccs3)nc3ccccc23)cc1`: the Potency is 2.25 µM (active).
The same measure for `COC(=O)c1nc(N2CCN(S(=O)(=O)c3ccc(C)cc3)CC2)c2ccccc2n1`: 16.3 µM (active); for `CC(C)S(=O)(=O)N1CCN(c2nc(-c3cccs3)nc3ccccc23)CC1`: 5.07 µM (active).
As to `S=C(NCCCc1cnc[nH]1)NCCN(Cc1ccc(Cl)c(Cl)c1)c1ccc(Br)cn1`, the Potency is 2.06 µM (active).
With `C#CCOCCOCCOCCNc1nc(N2CCN(C(=O)CCCCCCCCCCNC(=O)[C@H](CCCCN)n3cc(CCCC(=O)O)nn3)CC2)nc(N2CCN(C(=O)CCCCCCCCCCNC(=O)[C@H](CCCN=C(N)N)n3cc(C[C@@H](C)CC)nn3)CC2)n1`, the Potency is 8.19 µM (active).
Turning to `O=S(=O)(c1ccc(F)cc1)N1CCN(c2nc(-c3ccccc3)nc3ccccc23)CC1`, the Potency was 6.51 µM (active).
Take `O=S(=O)(c1ccc2c(c1)OCCO2)N1CCN(c2nc(-c3ccccc3)nc3ccccc23)CC1`: the Potency was 3.2 µM (active).
On to `COc1ccccc1S(=O)(=O)N1CCN(c2nc(-c3cccs3)nc3ccccc23)CC1`, for which the Potency was 0.73 µM (active).
The same measure for `COc1ccccc1NC(=O)COc1ccccc1C(=O)Nc1ccccc1`: “inactive”; for `Cc1cc(NC(=O)CCS(=O)(=O)c2ccc3c(c2)NC(=O)C(C)S3)ccc1Br` (centres undefined): 6.51 µM (active); for `O=S(=O)(c1cccs1)N1CCN(c2nc(-c3cccs3)nc3ccccc23)CC1`: 0.819 µM (active).
With `O=S(=O)(c1ccccc1Br)N1CCN(c2nc(-c3cccs3)nc3ccccc23)CC1`, the Potency was 1.3 µM (active).
With `Cc1ccccc1S(=O)(=O)N1CCN(c2nc(-c3cccs3)nc3ccccc23)CC1`, the Potency is 2.53 µM (active).
The same measure for `c1ccc2c(NCC3CCCO3)nc(N3CCOCC3)nc2c1` (centres undefined): “inactive”; for `Cc1ccc(S(=O)(=O)N2CCN(c3ccnc(-c4cccs4)n3)CC2)cc1`: 9.19 µM (active).
Turning to `O=S(=O)(c1ccc2ccccc2c1)N1CCN(c2nc(-c3cccs3)nc3ccccc23)CC1`, the Potency is 0.326 µM (active).
Turning to `Cc1cccc(NC(=O)Nc2cccc(C#N)c2)n1`, the Potency entry was “inactive”.
Take `Cc1cc(C)cc(N(CC(=O)Nc2ccc(Br)cc2)S(=O)(=O)c2c(C)[nH]c(=O)[nH]c2=O)c1`: the Potency was 2.06 µM (active).
Consider `Cc1ccc(S(=O)(=O)C2CCN(c3nc(-c4cccs4)nc4ccccc34)CC2)cc1`, for which the Potency is 8.19 µM (active).
On to `Cc1nc2nc(-c3ccc(F)cc3)cn2nc1C`, for which the Potency entry was “inactive”.
`CCOCCCNc1nc(-c2ccccc2)nc2ccccc12`: the Potency was 10.1 µM (active).
Regarding `Cc1ccc(-c2nc(N3CCN(S(=O)(=O)c4ccc(F)cc4)CC3)c3ccc(Cl)cc3n2)cc1`, the Potency result is “inactive”.
On to `S=C(NCCCc1cnc[nH]1)NCCCN(Cc1ccc(Cl)cc1)c1ccc(-c2ccccc2)cn1`, for which the Potency is 1.27 µM (active).
Regarding `Cc1cc(C)cc(N(CC(=O)Nc2ccc(C)cc2Cl)S(=O)(=O)c2c(C)[nH]c(=O)[nH]c2=O)c1`, the Potency was 1.63 µM (active).
